Bioassay records deposited in PubChem by several laboratories.
RN4220 kill: kills Staphylococcus aureus RN4220. S. aureus RN4220 growth, OD600, 16 h. AID 1259311. actives 0.33% (n = 330,000). inhibition, % (no concentration beside the values); in the data active means inhibition above about 85%;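 further: plate controls were untreated cells for no effect and reference antibiotic for full effect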
Sa ugtP lethal: kills S. aureus RN4220 lacking UgtP; S. aureus RN4220 ugtP deletion, OD600 growth, 16 h; growth inhibition, % (test concentration not listed); actives 0.54% (n = 330,000); in the data active means growth inhibition above about 68%;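 further: plate controls were untreated wells for no effect and antibiotic for full effect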
SSB-PriA inh: K. pneumoniae PriA-SSBct interaction inhibition | inhibition, % at 33 µM | AID 1272365 | actives 0.6% (n = 430,000) | AlphaScreen SSBct-PriA binding, biotinylated peptide; in the data active means inhibition mostly above about 37%, no sharp cut-off; inactive means mostly below about 20%;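 further: plate controls were negative control peptide for no effect and reference peptide for full effect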
Active calls of the source: *. Rows were chosen to be rich in hits. Some 1% of all compounds tested hit in one or more screens of this group.

How did O=C(N1CCC(c2nnc(-c3ccsc3)o2)CC1)C1(c2ccc(Cl)cc2)CCCC1 do in these assays?
SSB-PriA inh: -9

Results for Cc1ccc(S(=O)(=O)N2CCC(C(=O)OCCOc3cccc(C)c3)CC2)cc1 ?
RN4220 kill: 3; Sa ugtP lethal: 8; SSB-PriA inh: -16

What do the screens show for `CCC(=O)N1CCN(c2cc3c(cc2F)c(=O)c(C(=O)O)cn3CC)CC1`?
RN4220 kill: 44; Sa ugtP lethal: 47; SSB-PriA inh: -6

What do the screens show for `CCOC(=O)C(NC(=O)Nc1ccc(F)cc1F)(Oc1ccc(F)cc1)C(F)(F)F` (stereo not drawn)?
RN4220 kill: 85*; Sa ugtP lethal: 71; SSB-PriA inh: -7

How did COc1ccc(SCCC(=O)Nc2ccc3sccc3c2)cc1 do in these assays?
SSB-PriA inh: 43*

How did CCSc1nnc(NC(=O)c2cnccn2)s1 do in these assays?
RN4220 kill: 5; Sa ugtP lethal: -1; SSB-PriA inh: -6

How did Cc1cc(C(=O)OC2CN(c3nc4ccc(F)cc4s3)C2)nn1C do in these assays?
SSB-PriA inh: 7

How did COc1ccc(-c2ccc3c(N)c(-c4ccc(C#N)cc4)sc3n2)cc1 do in these assays?
SSB-PriA inh: -8

Results for COc1ccc(CCNc2nc(-c3ccncc3)cs2)cc1OC ?
RN4220 kill: -4; Sa ugtP lethal: -7; SSB-PriA inh: 1

Results for CN(C)C(CNc1ccc(S(C)(=O)=O)cc1[N+](=O)[O-])c1ccccc1 (stereo not drawn) ?
RN4220 kill: 6; Sa ugtP lethal: 5; SSB-PriA inh: 4

Results for O=[N+]([O-])c1nn(-c2ccc3c(c2)OCCO3)n(O)c1=NC1CCCC1 ?
RN4220 kill: 6; Sa ugtP lethal: 4; SSB-PriA inh: -12

What do the screens show for `Cc1cccc(C)c1NC(=S)Nc1ccc(Cl)c(Cl)c1`?
RN4220 kill: 19; Sa ugtP lethal: -12; SSB-PriA inh: -14

What do the screens show for `COc1ccc(OC)c(Nc2nc(CC(=O)Nc3ccc(C)cc3)cs2)c1`?
SSB-PriA inh: 31*

What do the screens show for `Cc1nnsc1C(=O)N1CCC(CNC(=O)c2cc3ccccc3[nH]2)CC1`?
SSB-PriA inh: -29

Results for CCOc1ccc(CCNC(=O)c2ccc(CS(=O)Cc3ccc(Cl)cc3)o2)cc1OCC (stereo not drawn) ?
RN4220 kill: 3; Sa ugtP lethal: 15; SSB-PriA inh: -4

What do the screens show for `CCOc1ccc(S(=O)(=O)Nc2ccc(Nc3ccc(-n4cccn4)nn3)cc2)cc1`?
SSB-PriA inh: 70*

Results for CCCCCSc1cc(OC)c(CCN)cc1OC ?
RN4220 kill: 3; Sa ugtP lethal: 11; SSB-PriA inh: 16

What do the screens show for `Cc1nc2ccc(NC(=O)Nc3ccccc3Cl)cc2c(=O)n1-c1ccccc1`?
SSB-PriA inh: -12

Results for CN(C)N=Cc1cc([N+](=O)[O-])ccc1O ?
RN4220 kill: 71; Sa ugtP lethal: 55; SSB-PriA inh: 4

What do the screens show for `Cc1ccccc1NC(=O)c1ccc(Nc2c([N+](=O)[O-])cc([N+](=O)[O-])c3ccccc23)cc1`?
RN4220 kill: -6; Sa ugtP lethal: -14; SSB-PriA inh: 48*

What do the screens show for `Brc1csc(C=NNc2nc3ccccc3s2)c1`?
RN4220 kill: 18; Sa ugtP lethal: 15; SSB-PriA inh: 2

What do the screens show for `COc1cc(OC)cc(C(=O)Nc2nc(CC(=O)NCc3ccco3)cs2)c1`?
SSB-PriA inh: -5

How did O=C1C(=O)c2cccc3cccc1c23 do in these assays?
RN4220 kill: 2; Sa ugtP lethal: 5; SSB-PriA inh: -4

How did Cc1nn(-c2ccccc2)c(N2CCCC2)c1C=NNc1ccc(S(N)(=O)=O)cc1[N+](=O)[O-] do in these assays?
RN4220 kill: 5; Sa ugtP lethal: -16; SSB-PriA inh: 80*

How did CN(C)S(=O)(=O)NCCn1nc(-c2ccco2)n(C2CC2)c1=O do in these assays?
SSB-PriA inh: -12

How did O=c1nc(SCc2ccc(C(F)(F)F)cc2)c2c([nH]1)CCC2 do in these assays?
SSB-PriA inh: -9

How did O=C(CN1C(=O)CCOc2ccccc21)Nc1nc(-c2ccccn2)cs1 do in these assays?
SSB-PriA inh: 93*

How did O=S(=O)(Nc1nc2ccccc2[nH]1)c1ccc(Br)cc1 do in these assays?
SSB-PriA inh: -6

What do the screens show for `c1cncc(-c2nc(NCCCn3ccnc3)c3ccccc3n2)c1`?
RN4220 kill: 3; Sa ugtP lethal: 6; SSB-PriA inh: 40*

What do the screens show for `C=CCN(c1ccccc1)S(=O)(=O)c1cccc(C(=O)Nc2ccc(N3CCOCC3)cc2)c1`?
RN4220 kill: 6; Sa ugtP lethal: -3; SSB-PriA inh: 43*

Results for CNCC(Cc1ccccc1)NCC(CC1CCCCC1)NCCCc1ccccc1 (stereo not drawn) ?
RN4220 kill: 85*; Sa ugtP lethal: 82

Results for CCOc1ccc2c(c1)c(N=O)c(O)n2C ?
RN4220 kill: 4; Sa ugtP lethal: 90*; SSB-PriA inh: 2

How did O=C(CC12CC3CC(CC(O)(C3)C1)C2)Nc1nc(-c2ccccn2)cs1 do in these assays?
SSB-PriA inh: 97*

How did Cc1ccc(S(=O)(=O)N2CCCC(C(=O)Nc3nnc(Cc4cccs4)o3)C2)cc1 (stereo not drawn) do in these assays?
SSB-PriA inh: 12

Results for COc1cccc(-c2csc(=Nc3ccc(Cl)cc3)n2N2CCOCC2)c1 ?
SSB-PriA inh: 68*

What do the screens show for `O=C(NCCCn1ccnc1)Nc1cccc(I)c1`?
SSB-PriA inh: 27

How did COc1ccc(C(=O)Nc2nnc(S(=O)(=O)N3CCCCCC3)s2)cc1OC do in these assays?
RN4220 kill: 2; Sa ugtP lethal: 10; SSB-PriA inh: 82*

What do the screens show for `CCOC(=O)c1c(-c2ccc(OC)cc2)csc1N`?
SSB-PriA inh: 40*

How did O=S(=O)(NCC[C@H](O)c1ccoc1)C1CC1 do in these assays?
SSB-PriA inh: -3

Results for O=C(CSCc1ccccc1)NCCn1ccnc1-c1ncccn1 ?
SSB-PriA inh: 42*

Results for NC(=O)c1cc(C2CCCCN2C(=O)Cc2ccsc2)[nH]n1 (stereo not drawn) ?
SSB-PriA inh: -22

How did O=C(Cc1c(F)cccc1Cl)NCCc1ccsc1 do in these assays?
SSB-PriA inh: 4

What do the screens show for `CSc1ccc(Cn2nnc(C(=O)NCc3ccccc3)c2N)cc1`?
RN4220 kill: -1; Sa ugtP lethal: -3; SSB-PriA inh: -11

Results for O=C(CSC1=NS(=O)(=O)c2cc(F)ccc2N1)NCc1ccc2c(c1)OCO2 ?
SSB-PriA inh: 2

How did COc1cc(N)c2ncccc2c1 do in these assays?
SSB-PriA inh: 47*

How did COc1cc(NC(=O)c2cn(C)nc2C)cc(OC)c1OC do in these assays?
SSB-PriA inh: -6

What do the screens show for `Cc1ccc(N2CCC(CNS(=O)(=O)c3cccc(Cl)c3C)CC2)nn1`?
SSB-PriA inh: -7

How did COc1ccc(-c2cc3c4nnc(SCC(=O)Nc5ccc(OC)c(Cl)c5)n4ccn3n2)cc1 do in these assays?
SSB-PriA inh: -9

How did Cc1ccc(-n2c(C)cc(C=c3sc4nc5ccccc5n4c3=O)c2C)cc1 do in these assays?
RN4220 kill: 3; Sa ugtP lethal: 9; SSB-PriA inh: 2

How did Cc1ccc(O)c(C(=O)CC(=O)c2ccc(Cl)cc2)c1 do in these assays?
RN4220 kill: 100*; Sa ugtP lethal: 101*; SSB-PriA inh: 12

What do the screens show for `NC1=NC[C@H](Cc2ccc(O)cc2)N1CCc1cc(C(F)(F)F)cc(C(F)(F)F)c1`?
SSB-PriA inh: 5

How did O=C(NC1CC(=O)N(c2cccc(F)c2)C1)c1ccc(C(F)(F)F)cc1 (stereo not drawn) do in these assays?
SSB-PriA inh: -6

How did COc1ccc(OC)c(Nc2nc(CC(=O)NCc3ccncc3)cs2)c1 do in these assays?
SSB-PriA inh: 12
